# Unmarked numbers belong to inactive results. Results filed as inconclusive are left out. Entries that show only a call come without a potency. The source made the active and inactive calls. Calls follow the shape of the dose curve; as a rule, active = well fitted curve in the direction sought with a large enough effect; inconclusive = small, poorly fitted or top-dose-only effect, or another doubt; inactive = no such curve, though single readings can be large; an effect the other way counts as inactive or inconclusive.
# Key:
# [1] = biological target: Glutathione peroxidase 1 (Homo sapiens) (UniProt P07203); assay: Primary qHTS Assay for Inhibitors of Recombinant Selenoprotein Glutathione Peroxidase 1 (GPX1) (AID 1845191); also: nearly all actives have a fitted effect of over 65% in size
# Sequence of Glutathione peroxidase 1 (Homo sapiens) (P07203 whole entry, looked up): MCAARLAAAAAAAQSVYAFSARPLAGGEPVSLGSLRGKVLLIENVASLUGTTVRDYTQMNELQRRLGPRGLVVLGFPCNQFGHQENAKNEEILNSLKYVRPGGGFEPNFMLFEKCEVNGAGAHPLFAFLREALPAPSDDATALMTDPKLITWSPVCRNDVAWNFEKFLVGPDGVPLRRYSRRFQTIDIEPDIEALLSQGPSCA
# Procedure, shortened: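 GPX1 10 nM, GR 100 nM, GSH 1 mM, NADPH 0.5 mM, CHP 0.5 mM (final). 30-min cpd preincubation, RT. Ex340/Em450 read t=0, t=15 min.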
# [2] = biological target: Phospholipid hydroperoxide glutathione peroxidase GPX4 (Homo sapiens) (UniProt P36969); assay: Primary qHTS Assay for Inhibitors of Recombinant Selenoprotein Glutathione Peroxidase 4 (GPX4) (AID 1845192); also: series mostly up to about 50 µM; nearly all actives have a fitted effect of over 65% in size
# Sequence of Phospholipid hydroperoxide glutathione peroxidase GPX4 (Homo sapiens) (P36969 whole entry, looked up): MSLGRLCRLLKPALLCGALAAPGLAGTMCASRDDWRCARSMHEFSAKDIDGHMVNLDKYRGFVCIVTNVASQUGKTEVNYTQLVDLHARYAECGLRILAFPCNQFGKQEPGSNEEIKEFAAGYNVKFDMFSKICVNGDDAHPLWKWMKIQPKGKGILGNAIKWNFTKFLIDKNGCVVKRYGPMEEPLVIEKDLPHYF
# Procedure, shortened: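 qHTS, GR-coupled: GPX4 200 nM + cpd 30 min RT → GSH 1 mM, NADPH 0.5 mM, GR 100 nM → CHP 0.5 mM start; fluor 340/450 at t0 and t15 min; no-enzyme wells as control.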
# [3] = Primary fluorescence-based thiol-reactive (MSTI) qHTS assay for identification of artifact compounds. (AID 1845221); also: nearly all actives have a fitted effect of over 65% in size; also: potency is read from the fitted curve at half-maximal effect;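 as to activity change, negative = thiol reactive: series mostly up to about 54 µM; thiol-reactive compounds lower the probe fluorescence signal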
# Procedure, shortened: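 Probe: MSTI 4 uM, PBS pH 7.4, 2% DMSO. Incubation 1 h, RT, light-protected. Readout fluorescence 525/598 nm.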
# [4] = tested on: Nanoluciferase (engineered Oplophorus gracilirostris luciferase); assay: Primary Nanoluciferase (NLuc) qHTS assay for identification of artifact compounds. (AID 1845222);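 also: NLuc secreted into diluted conditioned medium of S16 cells; series mostly up to about 54 µM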
# Procedure, shortened: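 Using secreted nanoluciferase in S16 culture medium (0.22 um filtered, 1:55 dilution), compounds were preincubated 15 min at RT. Signal was generated with Nano-Glo reagent (1:100) over 5 min.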
# [5] = biological target: Luciferin 4-monooxygenase (Photinus pyralis) (UniProt P08659); assay: Primary firefly luciferase (FLuc) qHTS assay for identification of artifact compounds. (AID 1845220); also: nearly all actives have a fitted effect of over 60% in size; also: potency is read from the fitted curve at half-maximal effect; as to activity change, negative = inhibition: series mostly up to about 54 µM
# Procedure, shortened: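 In this counter-screen for luciferase artifacts, test compounds met substrate (10 uM each luciferin and ATP) before 10 nM enzyme started the reaction. Light output was measured 5 min later.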
structure (smiles),measurement,setting,value
CC(C)(O)/C=C/C(=O)[C@](C)(O)[C@H]1[C@H](O)C[C@@]2(C)[C@@H]3CC=C4[C@@H](C=C(O[C@@H]5O[C@H](CO)[C@@H](O)[C@H](O)[C@H]5O)C(=O)C4(C)C)[C@]3(C)C(=O)C[C@]12C,Potency,[1],inactive
same,Potency,[2],inactive
same,Potency,[3],inactive
same,Potency,[4],inactive
COc1cc2c(cc1O)C(c1ccc(O)cc1)C(C)C(C)C2 (centres undefined),Potency,[1],inactive
same,Potency,[2],inactive
same,Potency,[3],inactive
same,Potency,[4],inactive
COC(=O)c1cc(OC)cc(OC)c1C(=O)c1c(OC)cc2c(c1O)C1CCC(O)C(C)(O2)O1 (centres undefined),Potency,[1],inactive
same,Potency,[2],inactive
same,Potency,[4],inactive
C=C1C(OC(C)=O)C(=O)C2C(C)(C)C(O)CCC2(C)C1CC(OC(C)=O)/C(C)=C/COC(C)=O (centres undefined),Potency,[1],inactive
same,Potency,[2],inactive
same,Potency,[4],inactive
COc1cc(Nc2nc3c(s2)CCCC3c2ccccc2)ccc1-n1cnc(C)c1 (centres undefined),Potency,[1],inactive
same,Potency,[2],inactive
same,"activity change, negative = thiol reactive",[3],-6.96% [at 11.5 µM]
same,"activity, negative = inhibition",[4],4.88% [at 11.6 µM]
CC(=O)OC1C(C)C2C(OC3OC(CO)C(O)C(O)C3O)OC=C(C(=O)O)C2C1OC(=O)c1ccccc1 (centres undefined),Potency,[1],inactive
same,Potency,[2],inactive
same,Potency,[4],inactive
CC1=C2C3OC(=O)C(C)C3(O)CCC2(C)CCC1 (centres undefined),Potency,[1],inactive
same,Potency,[2],inactive
same,Potency,[4],inactive
CC(C)(O)C(O)C(=O)OCc1ccc(O[C@@H]2O[C@H](CO)[C@@H](O)[C@H](O)[C@H]2O)cc1 (some centres undefined),Potency,[1],inactive
same,Potency,[2],inactive
same,Potency,[3],inactive
same,Potency,[4],inactive
Cn1c2ccc(NC(=O)c3ccccc3)cc2c(=O)n2nc(C(=O)O)cc12,Potency,[1],inactive
same,Potency,[2],inactive
same,Potency,[4],inactive
CC(=O)O[C@@H]1[C@H](O[C@@H]2OC[C@](O)(CO)[C@H]2O)[C@@H](O[C@@H]2O[C@@H](C)[C@H](O)[C@@H](O[C@@H]3O[C@H](CO)[C@@H](O)[C@H](O)[C@H]3O)[C@H]2O)[C@H](OC(=O)[C@]23CCC(C)(C)C[C@H]2C2=CCC4[C@@]5(C)C[C@H](O)[C@H](O[C@@H]6O[C@H](C(=O)O)[C@@H](O)[C@H](O)[C@H]6O)[C@@](C)(C(=O)O)C5CC[C@@]4(C)[C@]2(C)CC3)O[C@@H]1C (some centres undefined),Potency,[1],inactive
same,Potency,[2],inactive
same,"activity change, negative = thiol reactive",[3],238% [at 11.5 µM]
same,"activity, negative = inhibition",[4],0% [at 11.6 µM]
C=C1[C@H]2CCC3[C@]4(C)CCC[C@@](C)(C(=O)O)C4CC[C@]3(C2)[C@H]1OC(C)=O (some centres undefined),Potency,[1],inactive
same,Potency,[2],inactive
same,Potency,[3],inactive
same,Potency,[4],inactive
C=C1C(OC(C)=O)[C@@]23CCC4[C@](C)(C(=O)O)CCC[C@@]4(C)[C@]2(O)CC[C@H]1C3 (some centres undefined),Potency,[1],inactive
same,Potency,[2],inactive
same,Potency,[3],inactive
same,Potency,[4],inactive
CC(C)=CCC(O)[C@](C)(O)C1[C@H](O)C[C@@]2(C)C3CC=C4C(C[C@H](O)[C@@H](O[C@@H]5O[C@H](CO)[C@@H](O)[C@H](O)[C@H]5O)C4(C)C)[C@]3(C)C(=O)C[C@]12C (some centres undefined),Potency,[1],inactive
same,Potency,[2],inactive
same,Potency,[3],inactive
same,Potency,[4],inactive
C=C1CC/C=C(/CO)C(=O)C[C@@H]2[C@@H]1C[C@@]2(C)COC(C)=O,Potency,[1],inactive
same,Potency,[2],inactive
same,Potency,[3],11.9 µM (active)
same,Potency,[4],inactive
CC1=C(C(=O)OC2OC(COC3OC(CO)C(O)C(O)C3O)C(O)C(O)C2O)C(C)(C)CCC1 (centres undefined),Potency,[1],inactive
same,Potency,[2],inactive
same,Potency,[4],inactive
CC(=O)O[C@H]1[C@H](OC(=O)C(C)C)[C@]2(C)OC3(CC[C@]2(C)[C@H]2CCC[C@]4(CO4)[C@]12C)COC(=O)C3 (some centres undefined),Potency,[1],inactive
same,Potency,[2],inactive
same,Potency,[3],inactive
same,Potency,[4],inactive
CC(C)(Oc1ccc(-c2nc3cc(Cl)ccc3s2)cc1)C(=O)O,Potency,[1],inactive
same,Potency,[5],2.39 µM (active)
same,Potency,[3],inactive
COc1cncc(C#Cc2ccccn2)c1,Potency,[1],inactive
same,Potency,[2],inactive
same,Potency,[3],inactive
same,Potency,[4],inactive
O=C(c1c2ccccc2cc2ccccc12)N1CCC(N2CCC[C@@H](C(=O)N3CCOCC3)C2)CC1,Potency,[1],inactive
same,Potency,[5],inactive
same,Potency,[3],inactive
CC(=O)N[C@H](Cc1c[nH]c2ccccc12)C(=O)OCc1cc(C(F)(F)F)cc(C(F)(F)F)c1,Potency,[1],inactive
same,Potency,[2],inactive
same,Potency,[3],inactive
same,Potency,[4],inactive
CC(=O)NC(Cc1c[nH]c2ccccc(=O)c12)C(=O)O (centres undefined),Potency,[1],inactive
same,Potency,[5],inactive
same,Potency,[3],5.32 µM (active)
same,Potency,[4],inactive
C[C@@H]1O[C@@H](OC2C(CO)OC(OCC3OC(OC(=O)[C@]45CCC(C)(C)CC4C4=CCC6[C@@]7(C)CC[C@@H](O)[C@](C)(C(=O)O)C7CC[C@@]6(C)[C@]4(C)CC5)C(O)C(O)C3O)C(O)C2O)[C@H](O)[C@H](O)[C@H]1O (some centres undefined),Potency,[1],inactive
same,"activity change, negative = inhibition",[5],-1.59% [at 11.6 µM]
same,"activity change, negative = thiol reactive",[3],268% [at 11.5 µM]
same,"activity, negative = inhibition",[4],3.23% [at 11.6 µM]
C=C1CC/C=C(/C(=O)O)CCC2C1CC2(C)C (centres undefined),Potency,[1],inactive
same,Potency,[5],inactive
same,Potency,[3],inactive
same,Potency,[4],inactive
CC(C)c1c(NC(=O)Nc2ccc(Cl)cc2)c(=O)n(-c2ccccc2)n1C,Potency,[1],inactive
same,Potency,[5],inactive
same,Potency,[3],inactive
same,Potency,[4],inactive
CC(C)=CCc1cc(O[C@@H]2O[C@H](CO[C@@H]3OC[C@](O)(CO)[C@H]3O)[C@@H](O)[C@H](O)[C@H]2O)ccc1O,Potency,[1],inactive
same,Potency,[5],inactive
same,Potency,[4],inactive
CCC(C)/C=C(C)/C=C/C1=CC2=C(Cl)C(=O)C(C)(O)C(=O)C2(O)C(OC)O1 (centres undefined),Potency,[1],inactive
same,Potency,[5],inactive
same,Potency,[4],inactive
